Experimental findings from PubChem BioAssay are described below.

Unmarked numbers belong to inactive results. Some of the results follow. Activity calls are given as the source filed them. Rule as the data show it, unless noted: active = inhibition above about 30%; inactive = the rest.

Assay [1] deals with Nuclear receptor coactivator 3 (Homo sapiens) (UniProt Q9Y6Q9). The assay is described as follows: NCOA3 GAL4-fusion reporter inhibition – cell-based, luminescence, quadruplicate, confirmation (AID 588792;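 active = mean inhibition over 43.08%, the solvent-only control mean plus 3 SD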;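 also: 0% = DMSO treated cells and 100% = gossypol at 36 µM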). As to conditions: HEK293 GAL4-SRC3 luciferase reporter, at 3.6 µM, stronger effect = higher value.
Assay [2] relates to transactivating tegument protein VP16 (Human herpesvirus 1), Gal4-VP16 luciferase reporter. The assay can be described thus: repression of VP16-driven luciferase reporter – cell-based, luminescence, high throughput, counter-screen for SRC3 inhibitor project (AID 588794). As to conditions: mammalian cells, at 3.6 µM, stronger effect = higher value.
Assay [3] in a line: StAR promoter reporter inhibitors, counter-screen for LRH-1 inverse agonist project, cell-based, luminescence, high throughput (AID 651611; in the data active = inhibition above about 28%). As to conditions: StAR promoter luciferase reporter counterscreen, at 3.6 µM, stronger effect = higher value.
Assay [4] concerns the target Nuclear receptor subfamily 5 group A member 2 (Homo sapiens) (UniProt O00482). The assay is described as follows: NR5A2 activity suppression in reporter cells – cell-based, luminescence, confirmation (AID 651613; in the data active = inhibition above about 42%;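 also: HEK293T cells co-transfected with LRH-1 and StAR promoter luciferase reporter; 0% = vehicle wells and 100% = parental cells lacking receptor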). As to conditions: cell-based LRH-1 luciferase reporter, inverse agonism; at 3.6 µM; stronger effect = higher value.
Assay [5] has as its target Steroidogenic factor 1 (Homo sapiens) (UniProt Q13285). The assay is described as follows: inverse agonism at SF1 nuclear receptor – cell-based, luminescence, high throughput, counter-screen for LRH-1 inverse agonist project (AID 651614; in the data active = inhibition above about 44%;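 also: cells cotransfected with StAR promoter reporter and SF1 expression vector; 0% = vehicle on cells with receptor and 100% = vehicle on cells lacking receptor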). As to conditions: cell-based SF1 luciferase reporter, at 3.6 µM, stronger effect = higher value.
The nature of assay [6]: compounds suppressing VP16-driven luciferase signal – cell-based, luminescence, high throughput, counter-screen for LRH-1 inverse agonist project (AID 651615; in the data active = inhibition above about 33%). As to conditions: Gal4-VP16 luciferase reporter cells, at 3.6 µM, stronger effect = higher value.
Assay [7] is described as follows: repression of VP16-driven luciferase reporter – cell-based, luminescence, high throughput, counter-screen for SRC1 inhibitor project (AID 588824; in the data active = inhibition above about 25%). As to conditions: cell-based VP16 transactivation luciferase luminescence; at 3.6 µM; stronger effect = higher value.
Assay [8] has as its target Nuclear receptor coactivator 1 (Homo sapiens) (UniProt Q15788). The assay is described as follows: NCOA1 GAL4-fusion reporter inhibition – cell-based, luminescence, quadruplicate, confirmation (AID 588820;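 active = mean inhibition above 46.68%, the untreated control wells mean plus 3 SD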;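 also: 0% = DMSO wells and 100% = gossypol 36 µM treated wells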). As to conditions: HEK293 GAL4-SRC1 luciferase reporter, at 3.6 µM, stronger effect = higher value.
Assay [9] is described as follows: VP16-driven transactivation reporter suppression – cell-based, luminescence, HEK293, counter-screen for COUP-TFII antagonist project (AID 687007; in the data active = inhibition above about 13%). As to conditions: HEK293 Gal4-VP16 luciferase reporter, at 8.5 µM, stronger effect = higher value.
Assay [10] addresses COUP transcription factor 2 (Homo sapiens) (UniProt P24468). The assay is described as follows: retest of COUP-TFII reporter suppressors – cell-based, luciferase reporter, HEK293, triplicate, confirmation (AID 687008;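 active = mean inhibition over three repeats above a set limit taken from the earlier primary screen, cut at about 38% in these data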;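 also: 100% = cells given the luciferase reporter alone without the COUP-TF2 vector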). As to conditions: HEK293 NGFI-A luciferase reporter, luminescence; at 8.5 µM; stronger effect = higher value.

Chain of Nuclear receptor coactivator 3 (Homo sapiens) (Q9Y6Q9 whole entry, looked up, the tested form may be a part): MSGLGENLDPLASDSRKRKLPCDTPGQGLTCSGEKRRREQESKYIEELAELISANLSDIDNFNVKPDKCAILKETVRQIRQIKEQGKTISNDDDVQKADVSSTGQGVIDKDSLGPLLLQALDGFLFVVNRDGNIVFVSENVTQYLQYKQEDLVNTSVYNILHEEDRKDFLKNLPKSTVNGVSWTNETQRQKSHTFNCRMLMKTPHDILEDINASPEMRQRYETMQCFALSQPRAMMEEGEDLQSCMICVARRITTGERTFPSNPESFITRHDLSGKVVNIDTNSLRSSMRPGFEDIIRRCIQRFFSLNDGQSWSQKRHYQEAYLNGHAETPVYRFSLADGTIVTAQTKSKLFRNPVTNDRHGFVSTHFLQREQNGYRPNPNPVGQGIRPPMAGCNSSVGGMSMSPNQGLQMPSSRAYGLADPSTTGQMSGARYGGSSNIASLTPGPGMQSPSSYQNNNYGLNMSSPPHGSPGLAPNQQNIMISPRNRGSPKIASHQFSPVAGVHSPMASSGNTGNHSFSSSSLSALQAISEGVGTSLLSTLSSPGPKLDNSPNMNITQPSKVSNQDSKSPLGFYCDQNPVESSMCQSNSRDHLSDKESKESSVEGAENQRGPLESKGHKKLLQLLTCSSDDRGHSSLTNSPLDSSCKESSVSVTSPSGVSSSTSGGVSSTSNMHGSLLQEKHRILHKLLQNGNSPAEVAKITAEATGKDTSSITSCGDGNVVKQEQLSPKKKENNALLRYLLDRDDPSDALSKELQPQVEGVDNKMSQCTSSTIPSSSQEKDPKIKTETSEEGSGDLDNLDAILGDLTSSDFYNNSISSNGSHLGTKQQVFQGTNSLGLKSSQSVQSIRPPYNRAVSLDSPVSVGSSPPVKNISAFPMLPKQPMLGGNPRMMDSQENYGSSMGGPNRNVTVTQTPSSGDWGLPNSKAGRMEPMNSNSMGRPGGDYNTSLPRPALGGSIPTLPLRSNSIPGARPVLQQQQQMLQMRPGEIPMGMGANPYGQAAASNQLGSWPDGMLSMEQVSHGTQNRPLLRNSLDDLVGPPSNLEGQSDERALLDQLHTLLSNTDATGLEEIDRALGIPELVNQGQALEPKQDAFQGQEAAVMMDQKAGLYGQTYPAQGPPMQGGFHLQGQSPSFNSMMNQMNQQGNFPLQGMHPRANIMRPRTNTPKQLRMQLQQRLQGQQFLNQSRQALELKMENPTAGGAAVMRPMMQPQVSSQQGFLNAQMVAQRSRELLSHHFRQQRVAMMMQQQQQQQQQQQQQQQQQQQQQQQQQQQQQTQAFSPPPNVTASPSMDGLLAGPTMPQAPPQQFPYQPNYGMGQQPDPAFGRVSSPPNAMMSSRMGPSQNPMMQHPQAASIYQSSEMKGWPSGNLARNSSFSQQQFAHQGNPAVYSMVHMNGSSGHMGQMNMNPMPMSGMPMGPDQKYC
Chain of Steroidogenic factor 1 (Homo sapiens) (Q13285 whole entry, looked up, the tested form may be a part): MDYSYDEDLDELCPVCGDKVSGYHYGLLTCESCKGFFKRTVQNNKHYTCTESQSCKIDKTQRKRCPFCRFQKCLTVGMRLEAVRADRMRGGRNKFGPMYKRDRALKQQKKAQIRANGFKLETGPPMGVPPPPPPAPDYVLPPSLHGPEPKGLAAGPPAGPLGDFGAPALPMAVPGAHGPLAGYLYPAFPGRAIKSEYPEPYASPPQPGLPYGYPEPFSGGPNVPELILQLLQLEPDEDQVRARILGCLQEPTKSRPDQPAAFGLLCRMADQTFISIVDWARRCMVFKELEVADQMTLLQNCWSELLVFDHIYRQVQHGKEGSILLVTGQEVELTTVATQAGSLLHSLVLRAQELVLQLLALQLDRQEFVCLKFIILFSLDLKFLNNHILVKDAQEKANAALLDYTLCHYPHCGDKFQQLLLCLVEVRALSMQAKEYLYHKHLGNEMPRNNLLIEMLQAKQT
Chain of Nuclear receptor subfamily 5 group A member 2 (Homo sapiens) (O00482 whole entry, looked up): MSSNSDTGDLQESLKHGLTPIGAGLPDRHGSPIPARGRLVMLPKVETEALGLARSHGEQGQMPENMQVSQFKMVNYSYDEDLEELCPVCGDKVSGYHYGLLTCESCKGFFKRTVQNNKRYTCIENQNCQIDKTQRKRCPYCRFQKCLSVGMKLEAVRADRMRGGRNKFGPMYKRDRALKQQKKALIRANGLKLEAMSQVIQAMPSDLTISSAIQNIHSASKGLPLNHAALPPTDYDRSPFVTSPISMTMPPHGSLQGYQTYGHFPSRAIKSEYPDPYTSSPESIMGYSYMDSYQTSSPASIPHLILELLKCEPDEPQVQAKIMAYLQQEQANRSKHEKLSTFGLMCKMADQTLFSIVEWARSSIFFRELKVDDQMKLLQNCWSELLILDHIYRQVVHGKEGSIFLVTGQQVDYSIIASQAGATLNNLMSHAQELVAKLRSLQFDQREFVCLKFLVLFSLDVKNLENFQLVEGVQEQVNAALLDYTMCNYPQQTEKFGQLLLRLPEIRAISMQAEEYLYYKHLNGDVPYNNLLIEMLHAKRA
Chain of Nuclear receptor coactivator 1 (Homo sapiens) (Q15788 whole entry, looked up, the tested form may be a part): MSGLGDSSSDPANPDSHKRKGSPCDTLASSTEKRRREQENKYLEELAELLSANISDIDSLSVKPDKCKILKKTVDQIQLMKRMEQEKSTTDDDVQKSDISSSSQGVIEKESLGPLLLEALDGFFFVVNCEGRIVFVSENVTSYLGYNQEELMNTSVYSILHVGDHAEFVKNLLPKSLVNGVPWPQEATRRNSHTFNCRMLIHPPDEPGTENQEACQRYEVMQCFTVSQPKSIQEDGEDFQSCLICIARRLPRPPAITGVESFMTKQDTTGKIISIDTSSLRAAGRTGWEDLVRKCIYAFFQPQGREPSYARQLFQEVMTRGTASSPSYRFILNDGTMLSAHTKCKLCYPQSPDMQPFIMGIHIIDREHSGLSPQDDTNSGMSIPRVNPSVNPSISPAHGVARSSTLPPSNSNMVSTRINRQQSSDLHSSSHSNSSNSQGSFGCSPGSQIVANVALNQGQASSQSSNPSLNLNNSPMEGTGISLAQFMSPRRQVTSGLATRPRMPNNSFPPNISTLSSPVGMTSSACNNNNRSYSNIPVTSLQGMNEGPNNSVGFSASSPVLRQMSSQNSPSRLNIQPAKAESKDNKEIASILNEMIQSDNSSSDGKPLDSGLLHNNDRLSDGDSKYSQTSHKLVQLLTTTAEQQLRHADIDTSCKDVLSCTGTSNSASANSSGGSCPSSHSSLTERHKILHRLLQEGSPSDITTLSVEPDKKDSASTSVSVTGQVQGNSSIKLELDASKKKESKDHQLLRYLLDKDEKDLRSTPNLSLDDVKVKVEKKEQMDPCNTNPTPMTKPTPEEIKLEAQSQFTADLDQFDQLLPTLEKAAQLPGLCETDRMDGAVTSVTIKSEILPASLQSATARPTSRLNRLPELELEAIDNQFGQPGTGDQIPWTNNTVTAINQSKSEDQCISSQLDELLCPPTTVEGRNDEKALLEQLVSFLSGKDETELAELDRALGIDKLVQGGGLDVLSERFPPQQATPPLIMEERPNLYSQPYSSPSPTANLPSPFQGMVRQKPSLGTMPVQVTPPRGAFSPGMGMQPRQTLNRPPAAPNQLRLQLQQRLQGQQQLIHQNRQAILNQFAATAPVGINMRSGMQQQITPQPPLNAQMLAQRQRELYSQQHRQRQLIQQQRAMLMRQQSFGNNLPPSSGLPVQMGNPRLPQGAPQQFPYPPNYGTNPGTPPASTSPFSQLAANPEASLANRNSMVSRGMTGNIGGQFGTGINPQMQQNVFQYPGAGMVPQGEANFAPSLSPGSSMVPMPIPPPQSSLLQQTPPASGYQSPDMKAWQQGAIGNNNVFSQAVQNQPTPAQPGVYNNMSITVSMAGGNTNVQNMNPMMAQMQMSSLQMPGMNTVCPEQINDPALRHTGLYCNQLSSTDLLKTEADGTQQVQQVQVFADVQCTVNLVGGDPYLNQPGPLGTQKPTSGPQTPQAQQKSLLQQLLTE
Chain of COUP transcription factor 2 (Homo sapiens) (P24468 whole entry, looked up): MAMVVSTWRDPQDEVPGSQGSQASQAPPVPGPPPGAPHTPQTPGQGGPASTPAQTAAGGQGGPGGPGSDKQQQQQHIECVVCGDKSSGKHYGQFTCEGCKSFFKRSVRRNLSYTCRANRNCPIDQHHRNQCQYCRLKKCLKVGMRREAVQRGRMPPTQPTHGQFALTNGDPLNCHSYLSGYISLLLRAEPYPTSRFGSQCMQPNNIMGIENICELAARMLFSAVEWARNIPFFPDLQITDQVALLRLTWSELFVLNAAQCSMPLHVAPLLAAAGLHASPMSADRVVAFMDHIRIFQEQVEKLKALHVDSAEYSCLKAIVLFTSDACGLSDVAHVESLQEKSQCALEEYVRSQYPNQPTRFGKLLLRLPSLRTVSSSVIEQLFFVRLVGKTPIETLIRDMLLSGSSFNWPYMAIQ

In the case of `CCOc1ccc(-n2c(-c3ccccc3)c[n+]3c2CCCCC3)cc1`, the inhibition is 28.7% in assay [1]; 52.4% (active) in [2]; 29.9% (active) in assay [3]; 90.5% (active) in assay [4]; 72.3% (active) in [5]; 66.2% (active) in assay [6].

As for `Cc1ccc2c(c1C)-c1c(ccc(C)c1C)C(=O)C2=O`, the inhibition in [1] is 58% (active); in assay [2], 34.3% (active); in assay [3], 64.4% (active); in assay [4] it was 72% (active); in assay [5], 80.5% (active); in [6], 73.8% (active).

For the compound `CC1(C)CC[C@]2(C(=O)n3ccnc3)CC[C@]3(C)[C@H](C(=O)C=C4[C@@]5(C)C=C(C#N)C(=O)C(C)(C)[C@@H]5CC[C@]43C)[C@@H]2C1`, the inhibition in [1] is 93.8% (active); in assay [2] it was 82% (active); in assay [7], 93.8% (active).

As to `CCOc1cc(/C=C2\CCC/C(=C\c3cc(Cl)c(O)c(OCC)c3)C2=O)cc(Cl)c1O`, the inhibition in assay [1] is 43.9% (active); in assay [2], 21.8%; in assay [3], 11.2%; in [4], 47.7% (active); in assay [5] it was 61.1% (active); in assay [6] it was 46.4% (active).

For `CC(=O)Nc1ccc(-c2csc(NC(=O)Nc3ccccc3)n2)cc1`, the inhibition in [1] is 4.6%; in [2], -0.97%; in assay [8] it was -38.2%; in [7] it was -3.98%; in assay [9], -18.8%; in [10], 35.7%.

For the compound `COc1ccc(-c2c[n+](CC(=O)OC3CC(C)CCC3C(C)C)c3n2CCC3)cc1` (centres undefined), the inhibition in assay [1] was 22.9%; in [2], 42.1% (active); in assay [3], 20.9%; in assay [4], 95.2% (active); in assay [5], 62.6% (active); in assay [6], 56.7% (active).

Turning to `NC(=O)c1ccc(N2CCN(S(=O)(=O)c3cccs3)CC2)c([N+](=O)[O-])c1`, the inhibition in assay [1] is -7.6%; in [2], 34.7% (active); in assay [3] it was 21%; in [4], 64.7% (active); in [5], 63.9% (active); in assay [6], 46.1% (active).
